The sample as a whole holds a higher share of hits than the screen did.
Tgondii IFNg: T. gondii growth inhibition under IFN-gamma; activity change, negative = inhibition, % (concentration not given with the values); AID 1259416; Toxoplasma gondii growth in IFN-gamma-treated host cells; active compounds read low; hit rate 3.8% among 69,000; in the data active = activity change below about -70%, passing the limit was not always enough;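 note: host cells are HeLa cells infected with Toxoplasma gondii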
Numbers stand for hits; ! = a repeat was not active.

Cc1nc2ccc(C(=O)O)cc2nc1C was read as Tgondii IFNg inactive.
For CCC(=O)N1CCc2c(nnn2CC2CC2)C1COCc1ccccc1 (centres undefined) the results were Tgondii IFNg inactive.
Screening C=CCNc1ccccc1C(=O)N1CC=C(n2c(=O)[nH]c3ccccc32)CC1 returned Tgondii IFNg inactive.
Screening CC(C)(C)c1ccc(C23OC(=O)C4(CCCC4)C2OC(=O)C32CCCC2)cc1 (centres undefined) returned Tgondii IFNg -73.
Screening CCCCCCCCCCCCCCCC(=O)OC[C@H](NC(=O)C(Cl)Cl)[C@H](O)c1ccc([N+](=O)[O-])cc1 returned Tgondii IFNg inactive.
Screening COCCN1C(=O)CCC12CCN(C(=O)COC)CC2 returned Tgondii IFNg inactive.
Screening Cc1cc(C)cc(S(=O)(=O)Nc2ccc3c(c2)CCC(=O)N3CC(C)C)c1 returned Tgondii IFNg inactive.
Screening CN1CC2(CCN(S(C)(=O)=O)CC2)CC1COCC1CC1 (centres undefined) returned Tgondii IFNg inactive.
Cc1cc(C(=O)N2C[C@H]3C[C@H](O)[C@@H](O)C[C@H]3C2)n[nH]1 was read as Tgondii IFNg inactive.
Screening CC1CCN(c2ccc(C(C)NC(=O)CCc3nnc(C(C)C)o3)cc2)CC1 (centres undefined) returned Tgondii IFNg inactive.
Screening CC(C)[C@H](CO)Nc1nc(Nc2cccc(Cl)c2)c2ncn(C(C)C)c2n1 returned Tgondii IFNg -74.
`Cc1cccc(C(=O)N(CCN(C)C)Cc2ccsc2)c1` gave Tgondii IFNg inactive.
For O=C1c2ccc(Br)cc2C(=O)N1CN1CCOCC1 the results were Tgondii IFNg inactive.
Screening Cc1cccc(-c2cn[nH]c2C2CCN(CC3CCOC3)CC2)c1 (centres undefined) returned Tgondii IFNg inactive.
O=C(Cn1ncc2c(N3CCCCC3)ncnc21)Nc1ccc(Cl)cc1 was read as Tgondii IFNg inactive.
`CC1CCCN(C(=O)CCNc2c(-c3cccc(F)c3)nc3cnccn23)C1` (centres undefined) gave Tgondii IFNg inactive.
Screening CN(C)C(=O)[C@H]1C[C@@H]2CCN(S(C)(=O)=O)C[C@H]2O1 returned Tgondii IFNg inactive.
`COc1ccc(C(=O)N2CCc3[nH]cnc3C23CCCCC3)cc1` gave Tgondii IFNg inactive.
Screening Cc1ccc(C2c3[nH]c4ccccc4c3CCN2C(=O)c2cccnc2)cc1 (centres undefined) returned Tgondii IFNg inactive.
`CCOCC(=O)N1CCC2(CCC(=O)N2CCN2CCCC2)CC1` gave Tgondii IFNg -89.
CCc1c(C)nn(CCNc2nc(CCN)nc3ccccc23)c1C was read as Tgondii IFNg inactive.
For COC(=O)c1c(NCc2ccc(F)cc2F)c2cccc(Cl)c2[nH]c1=O the results were Tgondii IFNg -76.5.
Screening Cc1occc1C(=O)N1CCCC2(CCN(c3cncnc3)C2=O)C1 (centres undefined) returned Tgondii IFNg inactive.
Cc1ccc(OCC(=O)NCCc2sc(-c3ccc(Cl)cc3)nc2C)cc1 was read as Tgondii IFNg -76.4.
Screening Cn1c2ccccc2c2c1cc(C(=O)N1CCCC(O)C1)n2-c1ncccn1 (centres undefined) returned Tgondii IFNg inactive.
Screening Cc1cc(-c2cnc(N3CCCC3)nc2C2CCN(C(=O)c3n[nH]c4c3CCC4)CC2)on1 returned Tgondii IFNg -82.3.
CN1CCN(c2cccc(Nc3nc4c(-c5ccc(S(C)(=O)=O)cc5)cccn4n3)c2)CC1 was read as Tgondii IFNg inactive.
CC(C)Oc1ccc(-c2cnc3c(-c4ccnc5ccccc45)cnn3c2)cc1 was read as Tgondii IFNg -76.
Screening COc1cccc(CC(=O)N2CCC3(CC2)Nc2ccc(C)c(C)c2-n2cccc23)c1 returned Tgondii IFNg inactive.
`CCN1C(=O)CCc2cc(NS(=O)(=O)c3ccc(Cl)c(Cl)c3)ccc21` gave Tgondii IFNg -100.
Screening CCCCCCCC(=O)O returned Tgondii IFNg inactive.
Cc1nnc(SCC(=O)N2CCc3[nH]c4ccc(F)cc4c3C2)o1 was read as Tgondii IFNg inactive.
For Cc1nc(-c2cccc(F)c2)sc1CCNS(=O)(=O)c1ccccc1 the results were Tgondii IFNg inactive.
Screening Cc1ccc(NC(=O)CC(=O)NCc2ccccc2-n2cncn2)cc1 returned Tgondii IFNg inactive.
Screening O=C(c1ccccc1)C1CCN(C(=O)CC2COCCN2)CC1 (centres undefined) returned Tgondii IFNg inactive.
`O=C(CSC(=O)c1ccco1)Nc1cc(C(F)(F)F)cc(C(F)(F)F)c1` gave Tgondii IFNg inactive.
`Cc1oc(-c2cccc(Br)c2)nc1CSc1nc2c(=O)[nH]cnc2n1C` gave Tgondii IFNg inactive.
Screening CN1CCN(c2cc(C(F)(F)F)ccn2)CC1C(=O)O (centres undefined) returned Tgondii IFNg inactive.
`CCOCC1CN(C(=O)c2ccnnc2)Cc2cnn(C)c21` (centres undefined) gave Tgondii IFNg inactive.
Cc1cccc2c(C(=O)NCCCn3cccn3)cc(-c3cccnc3)nc12 was read as Tgondii IFNg inactive.
Cc1ccc(Nc2nc(C(=O)N(C)Cc3ccccc3)nc3ccccc23)cc1 was read as Tgondii IFNg -77.
CCC(C)NC(=O)Cn1c(=O)cc(-c2nc(C)no2)c2ccccc21 (centres undefined) was read as Tgondii IFNg inactive.
For CN(C)Cc1nc2c(o1)CN(C(=O)NCc1cccc(F)c1)C2 the results were Tgondii IFNg inactive.
`O=C(CCc1ccccc1)NN1C(=O)c2ccccc2C1=O` gave Tgondii IFNg inactive.
Cc1c(C(=O)NCCCN2C(C)CCCC2C)oc2ccc3c(c12)C(O)CC1(CCCCC1)O3 (centres undefined) was read as Tgondii IFNg inactive.
`Cc1nc2ncccn2c1C(=O)N1CCCC2(C1)C(=O)Nc1ccccc12` (centres undefined) gave Tgondii IFNg -82.0.
OC[C@H]1O[C@@H](n2cnc3c(NC4CCCC4)nc(Cl)nc32)[C@H](O)[C@@H]1O was read as Tgondii IFNg inactive.
For CN(C)CCCNC(=O)c1cc(-c2cnc(-c3ccccc3)nc2)cn1C the results were Tgondii IFNg inactive.
`C[C@@H]1CN([C@H](C)CO)C(=O)c2c(c3ccccc3n2C)-c2ccccc2CO[C@H]1CN(C)Cc1cccc(C(F)(F)F)c1` gave Tgondii IFNg -74.4.
`CC(=O)NC1[C@@H](O)OC(CO)[C@@H](O)[C@H]1O` (some centres undefined) gave Tgondii IFNg inactive.
`Cc1c(-c2ccc(Cl)cc2)n[nH]c1C(=O)N1CCOC(C(F)(F)F)C1` (centres undefined) gave Tgondii IFNg inactive.
For N/C(Cc1ccc(Cl)cc1Cl)=N\OC(=O)c1ccc(Br)o1 the results were Tgondii IFNg -85.8.
`CC(C)Nc1ncnc2c1cnn2-c1ccc(Cl)cc1` gave Tgondii IFNg -73.2.
Screening C/C=C/C(=O)Nc1ccccc1-c1cc(OC)c(OC)c(OC)c1 returned Tgondii IFNg inactive.
`CC(=O)CC1N(C2CCCCCC2)C(=O)C2N(C3CCCCC3)C(=O)C3CC(=O)OC312` (centres undefined) gave Tgondii IFNg inactive.
For C[C@@H]1CCCCO[C@H](CN(C)S(=O)(=O)c2ccc(Cl)cc2)[C@H](C)CN([C@@H](C)CO)C(=O)c2cc(NC(=O)Nc3ccc(C(F)(F)F)cc3)ccc2O1 the results were Tgondii IFNg inactive.
O=c1[nH]cc(-c2ccccc2)cc1CNc1cccc(S(=O)(=O)NC2CCCC2)c1 was read as Tgondii IFNg inactive.
`O=C(c1cc2ccccc2[nH]1)N1CCC(c2[nH]ncc2Cc2ccccc2)CC1` gave Tgondii IFNg inactive.
Screening Cc1[nH]c2ccc(Cl)cc2c1CCNC(=O)C1CC2(CCNCC2)CN1 (centres undefined) returned Tgondii IFNg inactive.
Cn1ccn2ncc(C(=O)NCCSc3ccccn3)c12 was read as Tgondii IFNg inactive.
Cc1ccc(C(=O)N2C[C@@H](C(=O)Nc3cccnc3)C[C@@H]3OCC[C@@H]32)o1 was read as Tgondii IFNg inactive.
For Cc1nn(S(=O)(=O)c2ccccc2)c(C)c1Cc1csc2ccc(Cl)cc12 the results were Tgondii IFNg -89.

Assay outcomes as filed in PubChem.
